Compound activity from PubChem BioAssay.
KKLEB tox = cytotoxicity in KKLEB CF airway cells, primary screen, cytotoxicity control for CF NF-kB inhibitor project, cell-based, uHTS, fluorescence assay plates; 360,000 tested, 0.36% active; activity change (cytotoxicity), % at 5 µM; KKLEB CF airway cells viability, ATPlite luminescence, overnight; active compounds read low; cells stimulated with P. aeruginosa culture filtrate;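 active means corrected activity change at or below -50% at 5 µM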
Peg3 prom inh = Peg3 promoter-driven luciferase inhibitors, primary screen, cell-based, HeLa, luciferase luminescence | inhibition, % at 20 µM | 360,000 tested, 1.7% active | HeLa PEG-Prom luciferase reporter, overnight;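 active means inhibition of at least 50% at 20 µM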
CF NFkB inh = inhibitors of PAF-induced NF-kB signaling, primary screen, cell-based, GFP fluorescence, uHTS; KKLEB NF-kB-GFP reporter, GFP fluorescence overnight; inhibition, % at 5 µM; 360,000 tested, 0.86% active; AID 588850, 2011;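 active means at least 50% inhibition at 5 µM, scaled per plate between neutral and stimulator controls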;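 further: PAF is a Pseudomonas aeruginosa culture filtrate used as stimulus; plate controls were PAF-stimulated DMSO wells for no effect and unstimulated DMSO wells for full effect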
TROY signal inh = inhibitors of TROY-driven NF-kB signaling, primary screen, Q293 LMP1-TROYcd cells, NF-kB luciferase, uHTS; Q293 LMP1-TROYcd NF-kB luciferase reporter, 4 h; inhibition, % at 10 µM; 360,000 tested, 0.98% active;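 active means compounds whose plate-normalised and pattern-corrected inhibition of the luciferase reporter signal at the single screening dose is 50% or more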
TWEAK Fn14 block = inhibitors of TWEAK-Fn14 signaling, primary screen, luciferase reporter cells, uHTS; TWEAK-stimulated Fn14 reporter cells, luciferase luminescence, 8 h; inhibition, % at 10 µM; 360,000 tested, 2% active; AID 1159606, 2016; in the data active means inhibition above about 50%
HIF-2a inh = HIF-2a reporter inhibitors, primary screen, luminescence, 786-0 RCC cells; 360,000 tested, 0.72% active; inhibition, % at 18.8 µM; AID 624352, 2012; 786-0 RCC cells HIF-2a reporter, luciferase luminescence, overnight;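 active means inhibition of the luminescence signal of 40% or more relative to plate controls, in a single-dose primary screen at 18.75 µM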
Active calls of the source: *; x = no result given. Most compounds without a hit are left out; they make up all but 4% or so of the library.

SMILES | KKLEB tox | Peg3 prom inh | CF NFkB inh | TROY signal inh | TWEAK Fn14 block | HIF-2a inh
C[C@H](O)[C@@H]1C(=O)N2CCc3ccc(-c4cccc(F)c4)cc3[C@@H]2C[C@@H]1N(C)C(=O)Nc1ccccc1 | 7.1 | -1.0 | -14.4 | -22.1 | -8.3 | -12.7
COc1cc(OC)c(C(=O)/C=C/c2ccccc2)c(O)c1O | 7.6 | 3.1 | 16.9 | 19.1 | 63.9* | 12.9
Cn1cc(C=O)c(-c2ccc3c(c2)OCCCO3)n1 | -13.8 | -115.1 | 6.2 | 25.0 | 70.9* | -57.4
Nn1cnnc1SCC(=O)Nc1ccc(C2CCCCC2)cc1 | -6.1 | -193.9 | -6.0 | -65.0 | -31.1 | -116.9
CN(CCc1ccccc1)C(=O)c1ccc(NC(=O)Cc2ccc(NC(=O)C3CCN(C(=O)CCc4ccccc4)CC3)cc2)cc1 | 15.0 | 4.3 | -5.6 | 32.2 | 54.7* | -10.7
Oc1ccc(C[C@H]2CNC(=S)N2CC2CCCN2C[C@H](Cc2ccc(O)cc2)N2C[C@H](Cc3ccccc3)N(CCc3ccccc3)C2=S)cc1 (some centres not stated) | 7.5 | 12.3 | 8.8 | 4.9 | 54.9* | -2.5
O=C(O)c1ccc(-c2noc(-c3cccc(Cl)c3)n2)cc1 | -1.5 | -255.0 | -8.2 | -43.7 | -17.4 | -200.6
Cc1ncc(CO)c2cc(C(=O)Nc3cccc(F)c3)c(=Nc3cccc(C(N)=O)c3)oc12 | -7.4 | -21.1 | -19.1 | 13.2 | 0.4 | 10.6
COc1ccc2sc(-c3ccc(N(C)C)cc3)c(C#Cc3cncn3C)c2c1 | -17.1 | 22.6 | 24.7 | 13.4 | -1.8 | -36.1
O=C(CN1c2ccccc2Sc2ccccc21)NNC(=S)Nc1ccc(Cl)cc1 | 21.7 | 13.0 | 22.9 | 42.7 | 19.6 | 14.2
CCc1cc(OCCN(C)C)ccc1Cl | 3.6 | 11.5 | -2.8 | 1.8 | -2.4 | 14.0
O=C(O)C1CC=CCC1C(=O)N1CC=C(c2ccccc2)CC1 (configuration not stated) | -6.7 | 18.3 | 7.2 | 41.9 | 78.2* | 9.4
CNC(=S)Nc1ccc(-c2nc3ccc(C)cc3s2)cc1 | 0.5 | -238.3 | -75.1 | 13.3 | 49.0 | -85.0
O=C(CN1CCN(Cc2ccccc2)CC1)Nc1ccc([N+](=O)[O-])cc1C(=O)Nc1ccccc1F | -28.6 | 62.5* | 17.8 | 23.2 | 27.5 | 26.6
Cc1ccc(OCC(=O)Nc2cccc(-c3nnc(-c4ccccc4)o3)c2)c(C)c1 | 21.6 | -22.9 | 12.8 | -29.6 | 13.5 | -49.8
COC(=O)c1c(-c2ccc(OC)c(OC)c2)csc1N | 5.2 | -9.4 | -11.7 | -1.2 | 11.4 | 20.5
Cc1sc2ncnc(N3CCC(C(=O)Nc4nc(-c5cccs5)cs4)CC3)c2c1C | -7.3 | -43.7 | 2.8 | 25.2 | 67.1* | -5.3
O=C(Nc1cccc(OC(F)(F)F)c1)c1cccc2c(-c3cccnc3)coc12 | -1.4 | 9.2 | -24.3 | -2.4 | -30.0 | -4.8
Cc1ccc(-n2c(Cl)c(Cl)nc(Cl)c2=O)cc1 | -94.0* | 102.9* | 88.1* | 63.3* | 101.7* | 93.7*
COc1ccc(-c2cc3c(nn2)-c2ccccc2C3=O)cc1 | -50.1* | 80.5* | -27.7 | 58.9* | 92.4* | 13.8
COC(=S)Nc1cccc(C(F)(F)F)c1 | -6.3 | -1.8 | 4.2 | -10.0 | -6.7 | 11.8
CCNc1c(NC(=O)COc2ccc(Cl)cc2)c(=O)oc2ccccc12 | -18.6 | 5.8 | 5.1 | 12.6 | 1.1 | 17.2
COc1ccc(C(=O)Nc2ccc(Oc3ncnc4sc(-c5ccccc5)cc34)cc2)cc1OC | -5.6 | 46.0 | -3.4 | -26.1 | -38.4 | 9.7
Cc1nnc(NC(=O)CCS(=O)(=O)c2ccccc2)s1 | -0.2 | 14.8 | -15.4 | -14.5 | 14.2 | -12.8
CCc1cc(-c2[nH]ncc2-c2ccc([N+](=O)[O-])cc2)c(O)cc1OC | -5.6 | 31.4 | 36.3 | 44.4 | 39.4 | 19.8
SMILES | KKLEB tox | Peg3 prom inh | CF NFkB inh | TROY signal inh | TWEAK Fn14 block | HIF-2a inh
COC(CN(C(=O)CCl)C(C(=O)NC1CCCCC1)c1ccc(Cl)cc1)OC (configuration not stated) | -0.9 | 16.0 | 7.6 | 1.8 | -10.2 | 3.9
CCCc1ccc(-c2ccc(C(=O)O)cc2)nc1 | 9.5 | -71.3 | -0.6 | 47.8 | 78.5* | -88.4
Cc1cc2c(cc1C)-n1nnnc1C(N(C)CCc1ccccc1)C(=O)N2 (configuration not stated) | x | x | x | x | x | 0.1
CCOC(=O)c1cc(OC(=O)Cc2ccc(OC)c(S(=O)(=O)N3CCOCC3)c2)cc(C(=O)OCC)c1 | -7.2 | -8.0 | 21.5 | 52.3* | 28.4 | -21.5
COc1ccc(-c2cc(C(F)(F)F)c(C#N)c(SCC(=O)Nc3nc(C)co3)n2)cc1 | -6.8 | 57.0* | -17.6 | 9.6 | -44.0 | -12.6
COc1ccc(/C=C2\Cc3ccccc3C2=O)cc1OC | 8.5 | -37.8 | -23.6 | -66.1 | -4.8 | -92.6
O=C(COC(=O)c1ccc2c(c1)OCCO2)Nc1cccc(S(=O)(=O)N2CCOCC2)c1 | 10.8 | -7.8 | -0.7 | 56.2* | 26.1 | 12.7
O=c1cc(-c2ccccc2)[nH]c2nc3ccccc3n12 | -22.6 | -137.4 | -13.1 | -5.4 | 55.1* | -209.3
CCC1(c2ccc(F)cc2)NC(=O)N(CC(=O)N2CCN(C(=O)c3ccco3)CC2)C1=O (configuration not stated) | -7.3 | -36.5 | -9.6 | -20.7 | -16.6 | -15.1
Cc1cc2c(C)cc(=O)[nH]c2cc1NC(=O)CCl | -8.7 | 24.6 | -16.7 | 4.7 | 11.8 | 28.2
COc1cc(NS(=O)(=O)c2ccc(C)cc2)c2ncccc2c1 | -3.5 | 68.2* | 47.6 | 27.6 | 107.3* | 18.0
COc1ccc(CCNC(=O)C2CCN(S(=O)(=O)c3cccc4cccnc34)CC2)cc1OC | 8.5 | 2.2 | -30.7 | 1.2 | -9.9 | 2.8
Cc1cc(N2CCN(C)CC2)ccc1NC(=O)c1cccc(S(=O)(=O)N2CCc3ccccc3C2)c1 | 14.6 | 109.2* | -4.6 | -1.6 | 11.2 | 17.6
Cc1ccc(-n2c(C)cc(C(=O)COC(=O)C3=NNC(=O)CC3)c2C)cc1 | -2.3 | -0.8 | 9.3 | 5.1 | 15.5 | 50.2*
O=S(=O)(c1ccccc1)N1CCN(c2ncnc3sc(-c4ccccc4)cc23)CC1 | -2.1 | 1.5 | 6.6 | 37.4 | 81.4* | 16.4
FC(F)(F)C1=Nc2cccc3cccc(c23)N1 | -6.7 | 111.0* | -15.8 | -7.2 | 11.9 | -4.8
Cc1ccc(CNC(=S)Nc2ccc3c(c2)c(=O)n(C)n3Cc2cccc(C(F)(F)F)c2)cc1 | -15.1 | -16.9 | 5.8 | 60.9* | 57.0* | 1.8
Cc1nn(Cc2ccc(Cl)cc2)c(C)c1NC(=O)c1noc2c1CCc1ccccc1-2 | -11.5 | 19.1 | -6.9 | 57.4* | 68.5* | -10.3
